Assay outcomes (PubChem)
Compounds with a hit are over-represented: about 3.3% of the library has one in this group of screens.
TbPYK inhibitor – qHTS of Trypanosoma Brucei Inhibitors; 410,000 tested, 0.12% active; Potency, µM (doses to about 76.8 µM), inactives show at the highest dose activity, negative = inhibition, most hits filed as inhibitors; AID 624173, 2012; TbPYK enzyme, Kinase-Glo Plus ATP luminescence, 45 min; note: nearly all actives have a fitted effect of over 50% in size
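ADP (130 uM final) triggers the TbPYK reaction after compound addition; incubation is 45 min at room temperature. Kinase-Glo Plus is then added and luminescence imaged. Normalized data are fitted to concentration-effect curves.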
Giardia FBPA inh – qHTS Assay for Inhibitors of Fructose-1,6-bisphosphate Aldolase from Giardia Lamblia; A8B2U2; purified Giardia FBPA; Potency, µM (highest dose often 59.6 µM), for inactives: at the highest dose activity, negative = inhibition, usual class: inhibitors; 290,000 tested, 0.71% active; AID 2451, 2010; note: nearly all actives have a fitted effect of over 55% in size
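40 nM FBPA preincubated 10 min at RT with compound (up to 57.5 uM final), then substrate plus GAPDH/TPI/NAD/arsenate coupling and diaphorase/resazurin added. Fluorescence read after 20 min at RT, 525/598 nm.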
RE007 growth inh – qHTS Assay for Inhibitors of the HIV-1 protein Vpr; S. pombe RE007 Vpr strain, BacTiter-Glo ATP luminescence, 24 h; 360,000 tested, 0.21% active; AID 651644, 2012; Potency, µM (highest dose often 92.2 µM), without a hit: at the highest dose activity change, negative = less growth, usual class: inhibitors; active = well fitted falling curve with a large enough effect; inconclusive = small, poorly fitted or top-dose-only effect; inactive = no such curve, though single readings can be large or run the other way; note: nearly all actives have a fitted effect of over 50% in size
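Fission yeast RE007 carrying one integrated HIV-1 vpr copy, seeded at OD 0.01 in PMG+AL medium with 23 nL pinned compound. Grown 24 h at 30 degrees; viability read by BacTiter-Glo luminescence after 5 min.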
LmPK inh – qHTS Assay for Inhibitors of Leishmania Mexicana Pyruvate Kinase (LmPK); purified LmPK, Kinase-Glo ATP luminescence, 1 h; AID 1721, 2009; Potency, µM (titrated, usually from 57.5 µM), without a hit: at the highest dose activity change, negative = inhibition, usual class: inhibitors; 290,000 tested, 0.37% active
Target sequence (Q27686 whole entry, looked up): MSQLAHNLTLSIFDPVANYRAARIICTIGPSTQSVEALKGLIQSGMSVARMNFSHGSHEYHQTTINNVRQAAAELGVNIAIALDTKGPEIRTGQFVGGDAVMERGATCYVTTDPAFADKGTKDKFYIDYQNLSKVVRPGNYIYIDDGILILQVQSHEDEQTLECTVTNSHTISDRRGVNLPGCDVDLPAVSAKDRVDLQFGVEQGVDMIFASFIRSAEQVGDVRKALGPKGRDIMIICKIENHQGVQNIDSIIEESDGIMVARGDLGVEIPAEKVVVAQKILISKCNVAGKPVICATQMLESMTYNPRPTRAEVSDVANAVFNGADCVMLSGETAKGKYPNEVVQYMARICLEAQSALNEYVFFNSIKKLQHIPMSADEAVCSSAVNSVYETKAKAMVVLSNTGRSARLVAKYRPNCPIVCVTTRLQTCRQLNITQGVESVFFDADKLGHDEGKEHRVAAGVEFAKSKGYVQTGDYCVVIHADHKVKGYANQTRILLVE
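Purified LmPK (0.1 nM) with 0.5 mM PEP and 0.1 mM ADP in imidazole buffer pH 7.2 with MgCl2/KCl, 1 h at room temperature. ATP formed was read by luciferase luminescence and normalized to no-enzyme and uninhibited controls.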
Sm TGR block – qHTS Assay for the Inhibitors of Schistosoma Mansoni Peroxiredoxins; Schistosoma mansoni thioredoxin glutathione reductase (TGR), Q962Y6; purified TGR, DTNB reduction, TNB absorbance 405 nm; Potency, µM (series often up to 114 µM), inactives show at the top dose activity change, negative = inhibition, hits mostly inhibitors; 360,000 tested, 3% active; note: nearly all actives have a fitted effect of over 60% in size
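First, TGR (20 nM dispensed) and NADPH were mixed with compound. Second, a 15 min room-temperature incubation followed. Third, further NADPH and then DTNB were added to start the reaction. Finally, TNB absorbance was monitored kinetically.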
Starred values were filed as active, the others as inactive. Unless noted, calls come from the whole dose curve; as a rule, active = well fitted curve in the direction sought with a large enough effect; inconclusive = small, poorly fitted or top-dose-only effect, or another doubt; inactive = no such curve, though single readings can be large; an effect the other way counts as inactive or inconclusive. % is set by controls: 0 for no effect and ±100 for the full control effect; potency is the fitted concentration of half-maximal effect.

How did O=C(NCc1ccco1)C(Cc1ccccc1)N1C(=O)C2C3C=CC(C3)C2C1=O (configuration not stated) do in these assays?
TbPYK inhibitor: -13%; Giardia FBPA inh: 3%; RE007 growth inh: -11%; LmPK inh: 1%; Sm TGR block: 22µM*

How did COc1ccccc1CN=Cc1[nH]c2ccc(Br)c(Cl)c2c1O do in these assays?
TbPYK inhibitor: -3%; Giardia FBPA inh: inconclusive; RE007 growth inh: -17%; LmPK inh: 12%; Sm TGR block: 11µM*

What do the screens show for `O=C(CSc1nnc(CNC(=O)c2c(F)cccc2F)o1)c1ccc(Cl)cc1`?
TbPYK inhibitor: -14%; RE007 growth inh: 8%

What do the screens show for `CCCCCCCCC1CC(C(=O)Nc2ccccc2)C(=O)O1` (configuration not stated)?
TbPYK inhibitor: 0%; RE007 growth inh: -4%

What do the screens show for `CC(C)CCSc1nc2c(c(=O)[nH]c(=O)n2C)n1CCc1ccccc1`?
TbPYK inhibitor: 0%; Giardia FBPA inh: 0%; RE007 growth inh: 4%; LmPK inh: 8%; Sm TGR block: -5%

Results for COc1ccc(C2=CC(=O)C[C@H](c3ccc4c(c3)OCO4)C2)cc1 ?
TbPYK inhibitor: 1%; RE007 growth inh: 1%; Sm TGR block: -3%

How did Cc1cc(N2CCCC2)nc2ccc(NC(=S)NC(C)C)cc12 do in these assays?
TbPYK inhibitor: 4%; Giardia FBPA inh: -24%; RE007 growth inh: -5%; LmPK inh: 0%; Sm TGR block: 13µM*

What do the screens show for `CC1CCN(C(=O)C(C)Cl)CC1` (configuration not stated)?
TbPYK inhibitor: 1%; Giardia FBPA inh: 7%; RE007 growth inh: -2%; LmPK inh: 13%; Sm TGR block: -12%

Results for CC(=O)c1cn(CC(=O)Nc2ccccc2Cl)c2ccccc12 ?
TbPYK inhibitor: -1%; Giardia FBPA inh: 5%; RE007 growth inh: 9%; LmPK inh: -2%; Sm TGR block: -16%

How did CCCSC1=C(C#N)C(c2cc(OC)ccc2OC)CC(=O)N1 (configuration not stated) do in these assays?
TbPYK inhibitor: 2%; Giardia FBPA inh: -2%; RE007 growth inh: -6%; LmPK inh: 5%; Sm TGR block: 5%

How did COC(=O)N1C(=O)[C@@](CC(C)C)(c2ccccc2)N1C(=O)OC do in these assays?
Giardia FBPA inh: 0%; LmPK inh: 5%; Sm TGR block: 3.5µM*

Results for COC(=O)c1cc(C(=O)OC)n(Cc2ccc(F)cc2)c1C ?
TbPYK inhibitor: -3%; Giardia FBPA inh: -2%; RE007 growth inh: -8%; LmPK inh: 2%; Sm TGR block: 2%

What do the screens show for `O=C(CSc1nc2ccccc2c(=O)n1Cc1ccccc1)NCc1ccco1`?
TbPYK inhibitor: -4%; Giardia FBPA inh: 6%; RE007 growth inh: 5%; LmPK inh: 8%; Sm TGR block: -4%

How did COc1cccc(Nc2nc3ccc(OC)cc3s2)c1 do in these assays?
TbPYK inhibitor: -1%; Giardia FBPA inh: -14%; RE007 growth inh: inconclusive; LmPK inh: -8%; Sm TGR block: 2%

What do the screens show for `CCOC(=O)C1CCCN(c2c(N3CCC(N4CCCCC4)CC3)c(=O)c2=O)C1` (configuration not stated)?
TbPYK inhibitor: -2%; Giardia FBPA inh: 4%; RE007 growth inh: -3%; LmPK inh: 9%; Sm TGR block: 89µM*

Results for O=Cc1[nH]c2ccccc2c1N(C(=O)CCl)c1ccccc1 ?
TbPYK inhibitor: 2%; Giardia FBPA inh: -7%; RE007 growth inh: 3%; LmPK inh: 3%; Sm TGR block: 0.89µM*

Results for N/C(=N\OC(=O)c1ccccc1Cl)c1cccnc1 ?
TbPYK inhibitor: -1%; Giardia FBPA inh: 4%; RE007 growth inh: 20µM*; LmPK inh: inconclusive; Sm TGR block: -1%

How did COc1ccccc1N1C(=O)[C@@H]2[C@H](C1=O)[C@H](C(=O)c1ccc(OC(C)=O)cc1)N1N=CC=C[C@@H]21 do in these assays?
TbPYK inhibitor: -14%; Giardia FBPA inh: inconclusive; RE007 growth inh: 1%; LmPK inh: -1%; Sm TGR block: 16µM*

Results for COc1ccc2c(c1)CC/C(=C/c1ccncc1)C2=O ?
TbPYK inhibitor: -9%; Giardia FBPA inh: 0%; RE007 growth inh: inconclusive; LmPK inh: -19%; Sm TGR block: 4%

What do the screens show for `O=C(Nc1nc(-c2ccccc2)cs1)c1ccccc1F`?
TbPYK inhibitor: 2%; Giardia FBPA inh: 4%; RE007 growth inh: -21%; LmPK inh: 5%; Sm TGR block: 4%

What do the screens show for `O=S(=O)(Nc1cc(O)cc2cccnc12)c1ccc(Cl)s1`?
Giardia FBPA inh: 3.2µM*

What do the screens show for `Cn1c(-c2sccc2OCc2ccc(Cl)cc2Cl)n[nH]c1=S`?
TbPYK inhibitor: 3.5µM*; Giardia FBPA inh: 2%; RE007 growth inh: 18%; LmPK inh: inconclusive; Sm TGR block: 1%

Results for CCC(OC(=O)c1cc2sccc2n1C)C(=O)NCc1ccco1 (configuration not stated) ?
TbPYK inhibitor: -7%; Giardia FBPA inh: 0%; RE007 growth inh: 17%; LmPK inh: 2%; Sm TGR block: -6%

What do the screens show for `O=C(CN1CCN(Cc2ccccc2)CC1)N1N=CCC1c1ccccc1` (configuration not stated)?
TbPYK inhibitor: 0%; Giardia FBPA inh: 10%; RE007 growth inh: -3%; LmPK inh: -5%; Sm TGR block: 0%

What do the screens show for `Cc1cccc(NC(=S)NCCc2ccccc2)c1C`?
TbPYK inhibitor: 0%; Giardia FBPA inh: 5%; RE007 growth inh: -4%; LmPK inh: 0%; Sm TGR block: -3%

Results for CC(C)(C)OC(=O)NCCCC1=CC2=CC(=O)C(C)(OC(=O)CCc3ccccc3)C(=O)C2=CO1 (configuration not stated) ?
Giardia FBPA inh: -4%

What do the screens show for `CN1C(=O)NC(=O)/C(=C/c2ccc(C(=O)O)cc2)C1=O`?
TbPYK inhibitor: inconclusive; Giardia FBPA inh: -8%; RE007 growth inh: 12%; LmPK inh: 0%; Sm TGR block: -29%

Results for COc1cc2c(C#N)c(N3CCc4ccccc4C3)nc(N)c2c(N)n1 ?
TbPYK inhibitor: -1%; Giardia FBPA inh: 1.8µM*; RE007 growth inh: 13%; LmPK inh: 1%; Sm TGR block: -14%

How did COC(=O)[C@H](CCSC)NC(=O)Nc1ccc(C)c(C)c1 do in these assays?
TbPYK inhibitor: 0%; Giardia FBPA inh: 20%; RE007 growth inh: -6%; LmPK inh: 2%; Sm TGR block: 0%
